# From PubChem BioAssay (NCATS)
# Inconclusive results are not listed. Calls of active or inactive are those of the source. Unless noted, the call rests on the fitted dose curve; in most records, active means well fitted curve in the direction sought with a large enough effect; inconclusive means small, poorly fitted or top-dose-only effect, or another doubt; inactive means no such curve, though single readings can be large; an effect the other way counts as inactive or inconclusive.
# How the values were obtained:
# [1] = Quantitative High-Throughput drug screen in 47 multiple myeloma cell lines against the NCATS MIPE library collection: KMS11_JCRBsus cell viability assay (AID 1919873); further: nearly all actives have a fitted effect of over 50% in size; further: potency means the concentration at half of the fitted maximal effect
# Method in brief: (§1)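 Plated at 500 cells per well, myeloma lines received MIPE 4.0 compounds by pin tool. Following 48 h culture at 37 °C, CellTiter-Glo luminescence gave viability relative to DMSO and media-only controls.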
# [2] = qHTS drug screen for cell cycle checkpoint inhibitors in PARPi-resistant BRCA-mutant ovarian cancer cell lines. (AID 1963452; calls by dose curve; further: potency means the concentration at half of the fitted maximal effect); settings: PEO1/OlaR viability, CellTiter-Glo luminescence, 96 h; for Z-AUC: stronger effect = lower value
# Method in brief: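 PEO1, PEO4 and PEO1/OlaR ovarian cancer cells, 600 per well, exposed 96 h at 37C to a dilution series. Viability read by CellTiter-Glo luminescence, normalized to DMSO and empty wells; activity summarized as Z-AUC.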
# [3] = qHTS profiling for inhibitors of Plasmodium falciparum proliferation (AID 504749); further: potency means the concentration at half of the fitted maximal effect;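 on activity, negative = inhibition: 0% = DMSO vehicle and full inhibition = artemisinin control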; on all read-outs here: nearly all actives have a fitted effect of over 60% in size; settings: P. falciparum in erythrocytes, SYBR Green DNA, 72 h; for activity, negative = inhibition: at 28.7 µM (top of the series)
# Method in brief: (§2)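 Three-day growth assay of blood-stage parasites in erythrocytes (0.3% parasitemia, 2.5% hematocrit) at 37 C, 5% CO2, quantified by SYBR Green DNA staining after overnight detergent lysis.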
# [4] = system: 7G8; assay: as above; settings: P. falciparum in erythrocytes, SYBR Green DNA, 72 h; series mostly up to 28.7 µM
# Method in brief: as §2
# [5] = system: AS120; assay: as above; settings: P. falciparum in erythrocytes, SYBR Green DNA, 72 h; series mostly up to 28.7 µM
# Method in brief: as §2
# [6] = system: 3D7; assay: as above; settings: P. falciparum in erythrocytes, SYBR Green DNA, 72 h; series mostly up to 28.7 µM
# Method in brief: as §2
# [7] = system: AA1029; assay: as above; settings: P. falciparum in erythrocytes, SYBR Green DNA, 72 h; series mostly up to 28.7 µM
# Method in brief: as §2
# [8] = qHTS for identification of novel therapeutic agents for treatment of microphthalmiaassociated transcription factor (MiT) renal cell carcinoma (RCC) (AID 1963991); settings: CellTiter-Glo, 48 h, stronger effect = lower value;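 further: curves scaled with 100% = DMSO viability and 0% = empty wells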
# Method in brief: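 UOK109/UOK124/UOK145 (TFE3 fusions, three partners); 500 cells/well; MIPE v4.0, 1912 cpds, 11 conc.; 48 h, 37 C; CellTiter-Glo, 15 min RT; lum. Norm.: DMSO 100%, empty 0%.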
# [9] = Quantitative High-Throughput drug screen in 47 multiple myeloma cell lines against the NCATS MIPE library collection: KMS28BM_JCRB cell viability assay (AID 1919874); further: nearly all actives have a fitted effect of over 35% in size; further: potency means the concentration at half of the fitted maximal effect
# Method in brief: as §1
# [10] = Quantitative High-Throughput drug screen in 47 multiple myeloma cell lines against the NCATS MIPE library collection: OPM2_DSMZ cell viability assay (AID 1919872); further: nearly all actives have a fitted effect of over 30% in size
# Method in brief: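 Viability readout: CellTiter-Glo luminescence following 5 min room-temperature incubation with reagent. Prior exposure: 48 h, 37C, humidified 5% CO2, 500 cells per well.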
# [11] = measured here: PEO1 parental Z-AUC
# [12] = TFE3-RCC UOK109 viability, measured here: UOK109 Z-AUC
# [13] = TFE3-RCC viability, measured here: UOK124 Z-AUC
# [14] = TFE3-RCC viability, measured here: UOK145 Z-AUC
compound,measurement,setting,value
Cc1nc(Nc2ncc(C(=O)Nc3c(C)cccc3Cl)s2)cc(N2CCN(CCO)CC2)n1,Potency,[1],14.8 µM (active)
same,Z-AUC,[2],-3.38 (inactive)
same,Z-AUC,[2]; [11],-2.38
same,Z-AUC,[2]; measured here: PEO4 Z-AUC,-0.444
same,"activity, negative = inhibition",[3]; parasite line B,-17.2% (inactive)
same,Potency,[4],5.62 µM (active)
same,Potency,[5],12.6 µM (active)
Cc1cccc(C)c1OCC(=O)N[C@@H](Cc1ccccc1)[C@@H](O)C[C@H](Cc1ccccc1)NC(=O)[C@H](C(C)C)N1CCCNC1=O,Potency,[1],20.9 µM (active)
same,Potency,[3]; parasite line A,8.91 µM (active)
same,Potency,[3]; parasite line B,5.01 µM (active)
same,Potency,[6],7.08 µM (active)
same,Potency,[4],0.794 µM (active)
same,Potency,[7],3.55 µM (active)
same,Potency,[5],1.41 µM (active)
O=C1c2c(O)cc(O)cc2OC(c2ccc(O)c(O)c2)C1O (configuration not stated),Potency,[1],inactive
same,z-score,[8]; [12],-0.477
same,z-score,[8]; [13],0.528
same,z-score,[8]; [14],0.535
CC1=C(C)C(=O)C(C(CCCCCC(=O)O)c2ccccc2)=C(C)C1=O (configuration not stated),z-score,[8]; [12],0.248
same,z-score,[8]; [13],0.105
same,z-score,[8]; [14],-0.311
same,"activity, negative = inhibition",[3]; parasite line A,-13.8% (inactive)
same,"activity, negative = inhibition",[3]; parasite line B,-26.9% (inactive)
same,Potency,[4],inactive
same,Potency,[7],inactive
Clc1ccc(C(Cn2ccnc2)OCc2c(Cl)cccc2Cl)c(Cl)c1 (configuration not stated),Z-AUC,[2],0.975 (inactive)
same,Z-AUC,[2]; [11],0.252
same,Z-AUC,[2]; measured here: PEO4 Z-AUC,0.49
O=c1cc(N2CCOCC2)oc2c(-c3ccccc3)cccc12,Z-AUC,[2],0.98 (inactive)
same,Z-AUC,[2]; [11],0.743
same,Z-AUC,[2]; measured here: PEO4 Z-AUC,0.809
CCOC(=O)C(C)Oc1cccc2c(=O)n(CC(=O)Nc3ccc4c(c3)OCCO4)ccc12 (configuration not stated),Potency,[1],inactive
same,Potency,[9],inactive
same,Z-AUC,[2],0.881 (inactive)
same,Z-AUC,[2]; [11],0.435
same,Z-AUC,[2]; measured here: PEO4 Z-AUC,0.282
same,z-score,[8]; [12],0.811
same,z-score,[8]; [13],0.396
same,z-score,[8]; [14],0.65
Cc1c(C(=O)NN2CCCCC2)nn(-c2ccc(Cl)cc2Cl)c1-c1ccc(Cl)cc1,Potency,[1],23.5 µM (active)
same,Potency,[9],23.5 µM (active)
same,Potency,[3]; parasite line B,11.2 µM (active)
same,Potency,[4],12.6 µM (active)
same,Potency,[5],12.6 µM (active)
CN(C)[C@@H](CCOc1cccc2ccccc12)c1ccccc1,Potency,[1],23.5 µM (active)
same,Potency,[9],18.7 µM (active)
O=C(NCC1CCCCN1)c1cc(OCC(F)(F)F)ccc1OCC(F)(F)F (configuration not stated),Potency,[1],23.5 µM (active)
same,Potency,[9],18.7 µM (active)
same,Z-AUC,[2],-0.39 (inactive)
same,Z-AUC,[2]; [11],-0.839
same,Z-AUC,[2]; measured here: PEO4 Z-AUC,-1.07
COc1cc2c(cc1OC)C1CC(=O)C(CC(C)C)CN1CC2 (configuration not stated),Potency,[1],inactive
same,Potency,[9],inactive
same,z-score,[8]; [12],0.853
same,z-score,[8]; [13],0.433
same,z-score,[8]; [14],0.758
same,"activity, negative = inhibition",[3]; parasite line A,3.41% (inactive)
same,"activity, negative = inhibition",[3]; parasite line B,0.311% (inactive)
same,Potency,[6],inactive
same,Potency,[4],inactive
same,Potency,[7],inactive
same,Potency,[5],inactive
COC(=O)N[C@H](C(=O)N[C@@H](Cc1ccccc1)[C@@H](O)CN(Cc1ccc(-c2ccccn2)cc1)NC(=O)[C@@H](NC(=O)OC)C(C)(C)C)C(C)(C)C,Potency,[10],inactive
same,z-score,[8]; [12],0.351
same,z-score,[8]; [13],-0.0676
same,z-score,[8]; [14],2.98
NC(=O)Cc1cccc(C(=O)c2ccccc2)c1N,Potency,[1],inactive
same,Potency,[9],inactive
CC(=O)O[C@H]1C(=O)[C@@]2(C)C([C@H](OC(=O)c3ccccc3)[C@]3(O)C[C@H](OC(=O)[C@H](O)[C@@H](NC(=O)c4ccccc4)c4ccccc4)C(C)=C1C3(C)C)[C@]1(OC(C)=O)CO[C@@H]1C[C@@H]2O (some centres not stated),Potency,[1],inactive
same,Potency,[2],0.0078 µM (active)
same,Z-AUC,[2]; [11],-2.74
same,Z-AUC,[2]; measured here: PEO4 Z-AUC,-3.15
Cc1cccc(CN2CCN(C(c3ccccc3)c3ccc(Cl)cc3)CC2)c1 (configuration not stated),Z-AUC,[2],-1.46 (inactive)
same,Z-AUC,[2]; [11],-0.604
same,Z-AUC,[2]; measured here: PEO4 Z-AUC,-1
COc1cc2c(N3CCN(C(=O)Nc4ccc(OC(C)C)cc4)CC3)ncnc2cc1OCCCN1CCCCC1,Potency,[1],26.4 µM (active)
same,Z-AUC,[2],1.04 (inactive)
same,Z-AUC,[2]; [11],0.804
same,Z-AUC,[2]; measured here: PEO4 Z-AUC,1.1
Cn1c(NCCN(CCO)CCCc2ccc([N+](=O)[O-])cc2)cc(=O)n(C)c1=O,Potency,[10],inactive
same,"activity, negative = inhibition",[3]; parasite line A,6.79% (inactive)
same,"activity, negative = inhibition",[3]; parasite line B,16.9% (inactive)
same,Potency,[6],inactive
same,Potency,[7],inactive
same,Potency,[5],inactive
CC(=O)Nc1ccc(O)cc1,Z-AUC,[2],0.911 (inactive)
same,Z-AUC,[2]; [11],0.308
same,Z-AUC,[2]; measured here: PEO4 Z-AUC,0.415
same,z-score,[8]; [12],1.26
same,z-score,[8]; [13],0.904
same,z-score,[8]; [14],0.696
CCCCCCCCOc1ccccc1C(=O)Nc1ccc(C(=O)OCC[N+](C)(CC)CC)cc1,Potency,[1],18.7 µM (active)
same,Potency,[3]; parasite line A,12.6 µM (active)
same,Potency,[3]; parasite line B,10 µM (active)
same,Potency,[6],10 µM (active)
same,Potency,[4],12.6 µM (active)
same,Potency,[7],10 µM (active)
